# DRD3 agonist: qHTS of D3 Dopamine Receptor Agonist: qHTS | D(3) dopamine receptor (Homo sapiens), P35462 | D3R DiscoveRx beta-arrestin cells, luminescence, 90 min | max activation, % | hit rate 0.58% among 410,000 | AID 652048, 2013; in the data active = max activation above about 30%; also: 0% is about no effect
# Target sequence (P35462 whole entry, looked up): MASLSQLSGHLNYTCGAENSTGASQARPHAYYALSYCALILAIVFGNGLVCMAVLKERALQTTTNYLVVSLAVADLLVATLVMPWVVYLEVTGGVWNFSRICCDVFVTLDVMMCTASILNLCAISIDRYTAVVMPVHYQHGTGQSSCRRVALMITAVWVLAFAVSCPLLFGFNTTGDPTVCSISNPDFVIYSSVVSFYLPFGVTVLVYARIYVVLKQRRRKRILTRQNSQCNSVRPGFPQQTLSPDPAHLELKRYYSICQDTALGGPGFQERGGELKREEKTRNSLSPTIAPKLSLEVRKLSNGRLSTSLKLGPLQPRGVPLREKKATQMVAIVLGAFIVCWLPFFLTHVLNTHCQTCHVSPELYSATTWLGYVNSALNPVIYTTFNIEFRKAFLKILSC
#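 Agonist-mode cell screen: cells plated at 1500/well and incubated overnight at 37 °C, then exposed to library compounds for 90 min at 37 °C. Detection reagent was added for 30–60 min at room temperature, and luminescence was read.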
# IL-1B inflam inh: qHTS for Inhibitors of Inflammasome Signaling: IL-1-beta AlphaLISA Primary Screen; activity change, % at 57.5 µM; AID 743279, 2014; hit rate 4.7% among 360,000; THP-1 LPS/ATP IL-1B secretion, AlphaLISA, 16 h; stronger effect = lower value; in the data active = activity change below about -50%; inconclusive = mostly about -30% to -49%; also: % is scaled to controls: 0 for no effect and ±100 for the full control effect
#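 THP-1 cells pretreated 1 hr with compounds (up to 57.5 uM final), then stimulated with LPS (250 ng/mL final) plus ATP (1.25 mM final); secreted IL-1B measured by AlphaLISA after 16 hr, decreased signal indicating inhibition.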
# ClpP mod: qHTS Assay for Activators of ClpP; ATP-dependent Clp protease proteolytic subunit (Bacillus subtilis (strain 168)), P80244; purified B. subtilis ClpP, FRET peptide cleavage, 20 min; AID 651965, 2013; hit rate 1.9% among 340,000; Potency, µM (doses to about 57.5 µM), for the others: top-dose activity change, negative = active; active = well fitted falling curve with a large enough effect; inconclusive = small, poorly fitted or top-dose-only effect; inactive = no such curve, though single readings can be large or run the other way; also: potency is read from the fitted curve at half-maximal effect; the source files actives as falling curves though it sought activators and does not explain the sign; nearly all actives have a fitted effect of over 65% in size
# Target sequence (P80244 whole entry, looked up): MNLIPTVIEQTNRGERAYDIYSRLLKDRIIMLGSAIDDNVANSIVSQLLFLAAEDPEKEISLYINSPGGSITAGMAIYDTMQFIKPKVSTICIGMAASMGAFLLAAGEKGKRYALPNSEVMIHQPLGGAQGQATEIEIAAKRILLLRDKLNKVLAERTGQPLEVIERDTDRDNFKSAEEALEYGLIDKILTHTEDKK
#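 ClpP 10 microg/mL final, pH 8 Tris/KCl buffer with BSA, glycerol, Tween-20; compound pinned in; FRET-FV substrate; RT 20 min; Ex320/Em430; ΔFRET vs ADEP 5.8 microM, DMSO, no enzyme.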
# DT40 TDP1 CPT: qHTS for Inhibitors of human tyrosyl-DNA phosphodiesterase 1 (TDP1): qHTS in cells in presence of CPT | chicken DT40 Tdp1-/-;hTDP1 cells + 20 nM CPT, ATP luminescence, 48 h | Potency, µM (series often up to 46.2 µM), inactives show at the top dose activity change, negative = growth inhibition, usual class: inhibitors | hit rate 12% among 420,000 | AID 686979, 2013; also: potency is read from the fitted curve at half-maximal effect; % is scaled to controls: 0 for no effect and ±100 for the full control effect; nearly all actives have a fitted effect of over 55% in size
#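 Chicken DT40 Tdp1-/- cells complemented with human TDP1, 400 cells/well, exposed to compounds plus 20 nM camptothecin for at least 48 h at 37 C; viability read as ATP content by CellTiter-Glo luminescence.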
# D3 antag: qHTS of D3 Dopamine Receptor Antagonist: qHTS; D3R cells, DiscoveRx beta-arrestin luminescence, antagonist mode; stronger effect = lower value; max response, negative = inhibition, %; hit rate 2.5% among 360,000; in the data active = max response below about -50%; inconclusive = no clear call, values can overlap the other calls; also: % is scaled to controls: 0 for no effect and ±100 for the full control effect
#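 Cells expressing the human receptor were seeded at 1500 cells/well, incubated overnight at 37 degrees C in 5% CO2, then exposed to library compounds with dopamine controls for 90 minutes at 37 degrees C before luminescent detection.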
# TDP1 cell noCPT: qHTS for Inhibitors of human tyrosyl-DNA phosphodiesterase 1 (TDP1): qHTS in cells in absence of CPT; DT40 Tdp1-/- hTDP1 cells, no CPT, ATP luminescence, 48 h; Potency, µM (doses to about 46.2 µM), without a hit: at the highest dose activity change, negative = growth inhibition, hits mostly inhibitors; hit rate 15% among 420,000; also: potency is read from the fitted curve at half-maximal effect; % is scaled to controls: 0 for no effect and ±100 for the full control effect; nearly all actives have a fitted effect of over 55% in size
#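 Growth kinetics read by CellTiter-Glo luminescence after ≥48 hr at 37 °C. Cells: DT40 Tdp1-/- stably carrying human TDP1, 400 per well, compound exposure in the absence of CPT (DMSO vehicle).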
# Numbers without * were called inactive; ? = inconclusive; / = not tested or not shown; [ ] = dose if it differs, or a comment. Shown are actives, neighbours in structure and some others; about 21% of the full set was active somewhere. Unless noted, calls follow the shape of the dose curve; as a rule, active = well fitted inhibition curve with a large enough effect; inconclusive = small, poorly fitted or top-dose-only effect; inactive = flat fitted curve, though single readings scatter.
SMILES,DRD3 agonist,IL-1B inflam inh,ClpP mod,DT40 TDP1 CPT,D3 antag,TDP1 cell noCPT
CCCCCCCCCCCCCC(=O)N[C@H](C)[C@@H](O)c1ccccc1,/,/,/,2%[4.12 µM],/,7%[4.12 µM]
COCc1ccc(CN2CCc3c([nH]c4ccccc34)C2C(C)(C)C)o1 (configuration not stated),-1,-53*,-21%,?,1,?
O=C(Cc1cccc2ccccc12)NCCOc1ccccc1F,-14,-84*,-3%,-27%,-11,-24%
Cc1cccc(-n2ncc3c(NC4CCCCC4)ncnc32)c1,5,?,?,?,7,?
CNC(=O)c1ccc(Nc2nnc(-c3ccc(C)c(S(=O)(=O)N4CCOCC4)c3)c3ccccc23)cc1,-3,/,-8%,21µM*,/,7.3µM*
COc1cc2ccccc2cc1C(=O)NC(=S)Nc1cccc(C(=O)O)c1C,7,13,/,0%,5,-7%
COc1cc2nc(SCc3ccc(F)cc3)n(Cc3cccs3)c(=N)c2cc1OC,5,-3,?,-43%,46,-14%
COc1ccc(-c2nnc3c4ccccc4c(C)nn23)cc1,0,19,0%,?,?,18µM*
Cc1ccc(C(=O)COC(=O)c2cc(Cl)nc3ccccc23)cc1C,-12,14,?,-7%,30,-17%
O=C(CSc1ccccc1)Nc1ccc(-c2nc3ccccc3[nH]2)cc1,2,2,-1%,23µM*,-3,10µM*
COc1ccc2[nH]c3c(c2c1)CCN1C(=O)N([C@@H](C)C(=O)NC2CCCC2)C(=O)[C@]31C,8,-8,0%,12µM*,0,?
Cc1ccc(Cn2c(/C=C/c3ccco3)nc3ccccc32)cc1,-2,-105*,28µM*,?,-5,15µM*
c1ccc(N=NC2=NN(c3ccccc3)CS2)cc1,-11,-17,3%,?,?,5.8µM*
CCN(CC)S(=O)(=O)c1ccc(S(=O)(=O)Nc2ccc3c(c2)oc2ccccc23)cc1,1,0,0%,?,-58*,?
Cn1c(SCc2ccccc2)nnc1-c1ccc(O)cc1,1,1,0%,0%,6,6%
CC(C)(C)C(=O)NNC(=O)c1cc2sccc2s1,11,5,/,6%,16,1%
CCCCCCc1cc2cc(/C(N)=N/NC(=O)c3ccncc3)c(=O)oc2cc1O,24,-9,-16%,?,20,12µM*
COc1ccccc1/C=N/NC(=O)c1ccc(C)nc1,-3,2,-6%,1%,-17,14%
O=C(CSC1=NS(=O)(=O)c2cc(F)ccc2N1)Nc1ccccc1,-20,9,0%,16%,-11,-30%
Cc1ccc2c(c1)sc1nc(-c3cc4cc(Cl)ccc4oc3=O)cn12,11,/,-5%,14%,/,-12%
COc1cccc2sc(N)nc12,-1,-21,-2%,-2%,?,?
COC(=O)COc1ccccc1/C=C1/NC(=O)NC1=O,3,-71*,-10%,9%,5,-11%
COC(=O)c1ccc(OCC2c3cc(OC)c(OC)cc3CCN2C(=O)C2CC2)cc1 (configuration not stated),18,?,-2%,?,25,?
CCOc1nc(-c2ccccc2)c2cc(Br)ccc2n1,-5,27,/,?,0,?
COCCCC1CCN(C(=O)CCc2nnc(CCCCc3ccccc3)o2)CC1,-1,6,-3%,?,5,15µM*
SMILES,DRD3 agonist,IL-1B inflam inh,ClpP mod,DT40 TDP1 CPT,D3 antag,TDP1 cell noCPT
Cc1ccc(CCNC(=O)CCCn2nc(C)c3c(C)n(-c4ccccc4)nc3c2=O)cc1,-4,/,-1%,21µM*,/,21µM*
Cc1nn(Cc2nnc(SCC(=O)Nc3ccc(Cl)cc3)n2C)c(C)c1[N+](=O)[O-],0,-16,-1%,-15%,12,?
CCOC(=O)N1CCN(C(=O)c2ccccc2NC(=O)COc2ccccc2C)CC1,2,0,-4%,?,0,21µM*
CN(c1ccccc1)S(=O)(=O)c1ccc(NC(=O)c2cc(=O)c3ccccc3o2)cc1,3,/,1%,13µM*,/,16µM*
CNc1nc(-c2ccc3c(c2)CCN3C(=O)c2ccccc2C)cs1,-10,-10,/,?,18,16µM*
Cc1[nH]c2ccc(C(=O)NCc3ccccn3)cc2c1C,4,?,-9%,-6%,-12,8%
O=Cc1ccccc1Oc1ccccc1,-3,10,1%,?,24,12µM*
Cc1ccc(C(=O)Nc2cccc(-c3cnc4ccccc4n3)c2)cc1,-7,-11,0%,-7%,12,-22%
COC(=O)c1c(NC(=O)c2cc3nc(-c4ccc(Br)cc4)cc(C(F)(F)F)n3n2)sc2c1CCCC2,-2,/,?,?,/,?
CN(Cc1nccn1C)C(=O)c1ccc(OC2CCN(CCc3ccccc3)CC2)cc1,-29,4,-12%,12%,?,0%
COc1cc(CNCc2ccc(C(=O)O)cc2)ccc1OCc1ccc(F)cc1,1,-4,-3%,-14%,-8,7%
CCOC(=O)N1CCN(C(=O)C2CCN(C(=O)c3ccccc3C)CC2)CC1,-10,-103*,/,0.92µM*,?,1µM*
Cc1ccc(NC(=O)Cc2c(Cl)cccc2Cl)cc1S(=O)(=O)N(C)C,6,0,1%,?,2,16µM*
COc1ccc(-c2noc(CCCC(=O)NC3CCCC3)n2)cc1,0,-13,/,16µM*,0,16µM*
Cc1cc(OCc2cc(C(=O)N3CCC(Oc4cccnc4)CC3)no2)cc(C)c1Cl,-6,-62*,-2%,13µM*,-28,15µM*
CCN(CC)C(=O)Cn1c(=O)n(-c2ccc(Cl)cc2)c(=O)c2c3c(sc21)CCCCC3,6,/,0%,?,/,?
CCOC(=O)C1=NN(C(=O)COc2ccccc2)C(O)(c2ccc(Br)cc2)C1 (configuration not stated),4,13,0%,-25%,0,0%
O=C(Nc1nc(-c2ccco2)c(-c2ccco2)s1)C1CCC1,-12,?,?,15µM*,-17,18µM*
Cc1ccccc1NC(=O)COC(=O)/C=C/c1cn(-c2ccccc2)nc1-c1cccnc1,1,10,?,-1%,2,?
COc1ccccc1CNC(=O)c1ccc2[nH]c(C)c(C)c2c1,-1,/,-15%,9%,/,-12%
CCn1c(=O)c(CCC(=O)NCC2CCCO2)c(C)c2c(C)nn(-c3ccc(C)cc3)c21 (configuration not stated),5,33,-25%,23µM*,12,?
